According to PubChem BioAssay AID652094 (National Center for Advancing Translational Sciences (NCATS), 2013):
Calls of active or inactive are those of the source.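 The calls were made as follows: active = lower glucosylceramide lipid buildup in Gaucher patient macrophages after compound treatment; inactive = the rest.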

Test: Extended Characterization of Activators of N370S glucocerebrosidase as a Potential Chaperone Treatment of Gaucher Disease: Quantification of GlcCer accumulation in Gaucher macrophages
Details: Gaucher patient macrophages, GlcCer-BODIPY accumulation fluorescence
Text: Glucocerebrosidase (GCase) catalyzes the hydrolysis of beta-glucocerebroside (GC) to glucose and ceramide in lysosomes. Mutations in the glucocerebrosidase gene result in Gaucher disease, an autosomal recessive lysosomal storage disorder. Many of the mutations encountered in patients with Gaucher disease are missense alterations that may cause misfolding, decreased stability and/or mistrafficking of this lysosomal protein. […] These inhibitors include iminosugar analogs and other inhibitors that were discovered as part of previous work. However, the enhancement of enzyme activity by the chaperone action of an enzyme inhibitor must be balanced against the direct inhibition of the enzyme. […] In this extended characterization of our probe, we have further characterized the activity of probes in relevant models of Gaucher disease. This assay attempts to quantitate GC concentration in patient-derived macrophages following compound incubation. NIH Chemical Genomics Center [NCGC] NIH Molecular Libraries Probe Production Centers Network [MLPCN] […]
In order to quantify macrophage GlcCer accumulation, erythrocyte ghosts were labeled with N-[11- (dipyrrometheneboron difluoride) undecanoyl]-D-Glucosyl-beta1-1'-D-erythro-sphingosine (C11 TopFluor Glucosyl Ceramide) (Avanti Polar Lipid) for 30 min at 37 degrees C and fluorescence measured at 495/503 nm on a Victor 1420 multi-label counter (PerkinElmer).

| SMILES | outcome |
| --- | --- |
| C#Cc1ccc(NC(=O)c2cnn3c(C)cc(C)nc23)cc1 | active; decreased |
